In all, about 140,000 sequences were measured (“enrichment ratio after two sorts for PhoP signalling”: median about 0, highest 2% from about 11 on). This is one part of a sample in which the highest values are shown more often than they occur.
B1: PhoQ; a variant is named by its letters at X, in order, P23837 (parent)
chain: MKKLLRLFFPLSLRVRFLLATAAVVLVLSLAYGMVALIGYSVSFDKTTFRLLRGESNLFYTLAKWENNKLHVELPENIDKQSPTMTLIYDENGQLLWAQRDVPWLMKMIQPDWLKSNGFHEIEADVNDTSLLLSGDHSIQQQLQEVREDDDDAEMTHSVAVNVYPATSRMPKLTIVVVDTIPVELKSSYMVWSWFIYVLSANLLLVIPLLWVAAWWSLRPIEALAKEVRELEEHNRELLNPATTRELTSLVRNLNRLLKSERERYDKYRTTLTDLTHSLKTPLXXLQXXLRSLRSEKMSVSDAEPVMLEQISRISQQIGYYLHRASMRGGTLLSRELHPVAPLLDNLTSALNKVYQRKGVNISLDISPEISFVGEQNDFVEVMGNVLDNACKYCLEFVEISARQTDEHLYIVVEDDGPGIPLSKREVIFDRGQRVDTLRPGQGVGLAVAREITEQYEGKIVAGESMLGGARMEVIFGRQHSAPKDE

Variants of: B1
Test: enrichment ratio after two sorts for PhoP signalling (ratio (wild type AVST 3.29)); higher = more functional
Settings: with PhoP (E. coli)
EQYF was tested, and the enrichment ratio was ≤ 0.25. DLKR was tested, and the enrichment ratio was ≤ 0.25. For IPGP, the enrichment ratio was ≤ 0.25. In the case of FPRY, the enrichment ratio is reported as ≤ 0.25. In the case of GVMQ, the enrichment ratio is reported as 5.97. SMCE showed an enrichment ratio of 11.7. SMPA was tested, and the enrichment ratio was ≤ 0.25. With SMIE the enrichment ratio was ≤ 0.25. In the case of SMGS, the enrichment ratio is reported as 1.09. SNCW showed an enrichment ratio of 10.3. SLCW gave an enrichment ratio of 0.501. SMWI was tested, and the enrichment ratio was ≤ 0.25. In the case of SMPE, the enrichment ratio is reported as 0.359. SMCA showed an enrichment ratio of 15.3. SMPI was tested, and the enrichment ratio was 1.09. For SMTA, the enrichment ratio was 11.8. For SMCW, the enrichment ratio was 19.6. For AKLD, the enrichment ratio was ≤ 0.25. For VWSC, the enrichment ratio was ≤ 0.25. For SVVD, the enrichment ratio was ≤ 0.25. With RVNR the enrichment ratio was ≤ 0.25. In the case of SMSR, the enrichment ratio is reported as ≤ 0.25. For SMAE, the enrichment ratio was 25.2. KMAE was tested, and the enrichment ratio was ≤ 0.25. In the case of SMAV, the enrichment ratio is reported as 5.92. In the case of SMSI, the enrichment ratio is reported as 12.9. Variant SMSK has an enrichment ratio of 2.79. With HLVA the enrichment ratio was ≤ 0.25. With AQPM the enrichment ratio was ≤ 0.25. For RVFT, the enrichment ratio was ≤ 0.25. With NAGS the enrichment ratio was ≤ 0.25. In the case of RQQG, the enrichment ratio is reported as ≤ 0.25. With LTCH the enrichment ratio was ≤ 0.25. TDCH gave an enrichment ratio of 11.9. LTMH showed an enrichment ratio of 2.1. For FDCH, the enrichment ratio was ≤ 0.25. FDMH was tested, and the enrichment ratio was ≤ 0.25. TDMH gave an enrichment ratio of 18.2. For EPTI, the enrichment ratio was ≤ 0.25. For MAHQ, the enrichment ratio was ≤ 0.25. With EKMC the enrichment ratio was ≤ 0.25. Variant QIGH has an enrichment ratio of 14. Variant QEGH has an enrichment ratio of 24.6. SNTH was tested, and the enrichment ratio was 7.23. STGH was tested, and the enrichment ratio was 17.1. QGGH was tested, and the enrichment ratio was ≤ 0.25. In the case of SNGP, the enrichment ratio is reported as ≤ 0.25. For QRGH, the enrichment ratio was ≤ 0.25. SNGH showed an enrichment ratio of 23.3. In the case of YTGH, the enrichment ratio is reported as ≤ 0.25. With QIYH the enrichment ratio was ≤ 0.25. For QITH, the enrichment ratio was ≤ 0.25. In the case of SRGH, the enrichment ratio is reported as ≤ 0.25. In the case of YAAS, the enrichment ratio is reported as ≤ 0.25. In the case of QNYF, the enrichment ratio is reported as ≤ 0.25. With GMNL the enrichment ratio was ≤ 0.25. SKVD was tested, and the enrichment ratio was ≤ 0.25. With LATP the enrichment ratio was ≤ 0.25. For DRAC, the enrichment ratio was ≤ 0.25. VPLT was tested, and the enrichment ratio was ≤ 0.25. For GGVS, the enrichment ratio was ≤ 0.25. FTAL gave an enrichment ratio of 0.293. With QVTH the enrichment ratio was ≤ 0.25. QVGP was tested, and the enrichment ratio was ≤ 0.25. QVGH was tested, and the enrichment ratio was 15.9. With LEMS the enrichment ratio was 8.78. In the case of LEMV, the enrichment ratio is reported as 12.9. For LEGG, the enrichment ratio was ≤ 0.25. In the case of LEMK, the enrichment ratio is reported as ≤ 0.25. For LEIV, the enrichment ratio was ≤ 0.25. For LEGM, the enrichment ratio was ≤ 0.25. LEMM showed an enrichment ratio of 11.3. LEMG showed an enrichment ratio of 11.8. With LRMM the enrichment ratio was ≤ 0.25. With LEEG the enrichment ratio was ≤ 0.25. With LEWI the enrichment ratio was 2.42. Work on LEWV yielded an enrichment ratio of 11.9. In the case of FPFR, the enrichment ratio is reported as ≤ 0.25. In the case of FVFS, the enrichment ratio is reported as ≤ 0.25. In the case of GEKH, the enrichment ratio is reported as ≤ 0.25. For QGKV, the enrichment ratio was ≤ 0.25. With SSGP the enrichment ratio was ≤ 0.25. With EPLM the enrichment ratio was ≤ 0.25. With ALDK the enrichment ratio was ≤ 0.25.

Reference: a collection of fitness landscapes (doi:10.1126/science.1257360)
